Assay outcomes from PubChem.
aSyn UTR act: Activators working through SNCA 5'UTR binding (MLPCN) | alpha-synuclein 5'UTR reporter, activators screen | activity score, % (tested at 7.5 µM), hits read low | 300,000 tested, 7.1% active | AID 1814; in the data active = activity score below about -60%
An asterisk follows results filed as active. A selection follows.

SMILES	aSyn UTR act
CC(C)OC(=O)/C(=C/c1ccc2c(c1)c1ccccc1n2C)NC(=O)c1ccccc1	-145.9*
O=C(CCC(=O)Nc1ccccc1)N/N=C/c1ccc2c(c1)OCO2	-62.9*
O=C(CSc1nnc(-c2ccccn2)o1)Nc1ccc(F)cc1	-93.8*
C/C(=N\Nc1cccc2cccnc12)c1ccc(N)cc1	-92.8*
CN1C(=O)C(O)(c2nnc(-c3ccccc3)o2)c2ccccc21 (configuration not stated)	-96.0*
CCOC(=O)c1ccc2nc(C)c(CCC(C)=O)c(Cl)c2c1	-108.4*
COc1cc(/C=N\Nc2nc3ccccc3o2)cc(OC)c1OC	-186.4*
CC(=O)Nc1ccc(N/C=C/C(=O)c2ccccc2)cc1	-255.2*
Cc1ccc(S(=O)(=O)c2nc(S(=O)(=O)CCO)sc2N2CCOCC2)cc1	-95.9*
CCN(CC)S(=O)(=O)c1cccc(-c2nnc(SCc3nc4ccccc4s3)o2)c1	-113.0*
C/C(=N\OC(=O)c1cccc(C(F)(F)F)c1)c1sc(-c2ccccc2)nc1C	-118.6*
CCOC(=O)c1ccc2c(c1)[nH]c(=S)n2CC	-64.2*
N#Cc1c(N)nc(N)nc1Nc1ccc(Br)cc1	-63.9*
Cc1ccc2nsnc2c1NC(=O)CCl	-82.3*
Cc1cc(NCc2ccccn2)ccc1Br	-198.1*
O=C(Nc1ncccc1Cl)C1COc2ccccc2O1 (configuration not stated)	-106.9*
CCCN(CCC)CCNC(=O)CCC(=O)Nc1ccc2nc(N3CCOCC3)cc(C)c2c1	-90.2*
CCCN1CCC(=O)N(CCSc2ccc(C)cc2)CC1	-78.9*
COc1ccccc1C(=O)NC(=S)Nc1ccc(N2CCCC2)cc1	-83.5*
COc1ccccc1CNC(=O)CCCc1ccccc1	-68.5*
CC(C)(C)c1ccc(C(=O)NCCOc2ccccc2F)cc1	77.5
COc1cc(N)ccc1NC(=O)c1cc2ccccc2o1	-135.6*
CCN(CC)c1ccc(/C=N/NC(=O)c2ccoc2C)cc1	-95.4*
CCCc1c(C(=O)N/N=C/C(C)=C/c2ccccc2)nnn1-c1nonc1N	-67.3*
O=C(Nc1cc(Br)ccc1O)c1cc(-c2ccco2)on1	-133.5*
SMILES	aSyn UTR act
CCCC(=O)n1nc(-c2ccc(C)cc2)nc1NCc1ccco1	-88.1*
Nc1cc(N)nc(SCCOc2ccccc2F)n1	-81.3*
CCOC(=O)C1(Cc2ccccc2Cl)CCN(C(=O)CN2CCOC2=O)CC1	-144.6*
C=CCN1c2ccccc2[C@]23C[C@@H](C(=O)OC)N(C(=O)c4cc(C)oc4C)C2=NC(C(=O)OC)=C(C(=O)OC)[C@H]13	-61.8*
COc1ccc(NC(=O)c2coc(C)c2)cc1	-115.2*
CCOc1ccc(C(=O)N2CCn3c2nc2ccccc23)cc1	-69.2*
CC1=CC(C)=Nc2ccc(C)cc2N1	-62.5*
CN(C)C(=O)CCCc1nc(-c2ccc(Cl)cc2)no1	-110.6*
O=S(=O)(c1cccc(-c2nnc(SCc3nc4ccccc4s3)o2)c1)N1CCOCC1	-186.6*
O=C(CSc1ccccc1)NCc1ccccc1	-68.5*
NC(=O)c1c(NC(=O)c2cccs2)sc2c1CCCCCC2	-121.6*
CNC(=S)N1CCN(c2nc3ccccc3s2)CC1	-75.4*
CN(C)S(=O)(=O)c1ccc(NC(=O)c2cc3ccccc3o2)cc1	-110.3*
CN1/C(=C/C=C(/C#N)C(N)=O)C(C)(C)c2ccccc21	-146.0*
O=C(Nc1ccc(N2CCCC2)cc1)c1ccc(Cl)cc1Cl	-88.4*
CCOC(=O)c1cn2nc(SCc3ccccc3)nc2nc1C	-105.3*
O=C(NCc1cccnc1)/C(=C\c1ccc(-c2ccc(Cl)c(Cl)c2)o1)S(=O)(=O)c1ccccc1	-331.6*
Cn1cccc1/C=C1\Cc2ccccc2C1=O	-141.6*
Cc1ccc(OCc2cc(C(=O)N3CCC(C(O)C(C)C)CC3)no2)cc1C (configuration not stated)	-80.0*
C=CCn1c(C)cc(C2=NNC(=NCc3ccccc3)SC2)c1C	-181.6*
CN(c1cnn(-c2ccccc2)c(=O)c1Cl)n1cccc1	-83.0*
Brc1ccc(-c2nnc(-c3ccco3)o2)cc1	-146.3*
Fc1ccc(-c2cnn3c(-c4ccncc4)ccnc23)cc1	-69.4*
COc1ccccc1-c1noc(-c2ccccc2)n1	-126.2*
COc1ccc(Oc2cnc3ccccc3n2)cc1	-64.5*
SMILES	aSyn UTR act
O=C(NC(=S)NCc1nc2ccccc2[nH]1)c1ccc(F)cc1	-119.2*
CCOc1ccc(-c2cc(CCCC(=O)NCCc3ccccc3)no2)cc1	62.2
C#CCn1cccc(C(=O)Nc2ccc(OC)cc2)c1=O	-63.5*
Cc1cc(C)c(C(=O)/C=C/c2ccc(C(C)C)cc2)c(=O)[nH]1	-90.5*
Cc1nc2c(ccc3nc(NC(=O)C4CC4)sc32)s1	-121.0*
O=c1sc2ccccc2n1CCOc1ccccc1	-133.2*
COC(=O)c1sccc1NC(=O)c1ccc(Br)s1	-66.9*
Cc1ccccc1NC(=O)c1onc2c1CCCC2	-131.3*
O=C1/C(=C/c2cccs2)CCC/C1=C\c1cccs1	-124.6*
Cn1c(SCC(=O)c2ccc(F)cc2)nnc1-c1cnccn1	-62.7*
Cc1cc(N2CCCC2)nc(SCC(=O)c2ccccc2)n1	-88.5*
CCOC(=O)c1cc2c(s1)-c1ccccc1CC2	-97.5*
COc1ccc(-c2nnn(Cc3ccccc3F)n2)cc1	-206.7*
COc1cc(OC)cc(C(=O)Nc2ccc3nc4n(c(=O)c3c2)CCCC4)c1	-120.2*
N/C(=N\OC(=O)c1ccc(Cl)cc1)c1ccn[nH]1	-76.8*
O=C(NCCC1=CCCCC1)c1ccc(CN2CCOCC2)cc1	-72.7*
O=C(NCCc1ccccc1)c1ccc(Br)o1	-93.1*
O=C(NCc1ccc(F)cc1)Nc1cccc(Cl)c1	-149.0*
COc1ccccc1/C=C/C=N/NC(=O)c1cccs1	-180.5*
CSc1nnc(NC(=O)c2ccc3c(c2)OCO3)s1	81.4
COc1ccc(C(=O)Nn2c(SCC(=O)NCc3ccco3)nc3ccccc3c2=O)cc1	81.4
Cc1cccc(NC(=O)Nc2ccc(Br)cc2)n1	-126.8*
CCOc1ccc(C(=S)NC2CCCCC2)cc1	-100.5*
CSc1nc(N)n2nc(-c3ccccc3)cc2n1	-118.6*
CCOC(=O)/C(C#N)=C/c1ccc(-c2ccsc2C(=O)OC)o1	-117.4*
SMILES	aSyn UTR act
Fc1ccc(/C=N/Nc2nccnc2Cl)cc1	-120.5*
Cc1cccc2sc(NC(=O)c3ccc(Cl)s3)nc12	-198.9*
O=C(COc1ccc2ccccc2c1)NC1CC1	-127.7*
Cc1cccc(NC(=O)Nc2ccc([N+](=O)[O-])cc2)n1	-97.2*
Cc1nnsc1C(=O)NNc1ccc(C(C)C)cc1	-99.4*
Cc1cccc(Nc2ncc3c(n2)CC(C)CC3=O)c1 (configuration not stated)	-127.4*
COc1cc2c(cc1OC)C(c1ccc(Br)cc1)NCC2 (configuration not stated)	63.3
C/C(=N\Nc1nncc2ccccc12)c1ccc(C(C)(C)C)cc1	-83.6*
COn1c(-c2ccccc2)nc2ccc(Cl)cc21	-137.6*
COc1ccc2oc(-c3ccc(C)c(NC(=O)c4ccc(N5CCOCC5)c([N+](=O)[O-])c4)c3)nc2c1	-94.7*
O=c1c2ccccc2nc2c3ccccc3cnn12	-171.9*
COc1ccc(C(=O)c2c(C(F)(F)F)oc3c2C(=O)c2ccccc2C3=O)cc1OC	111.2
COCCn1c(C)cc(C2=NNC(=NC3CC3)SC2)c1C	112.1
Cn1c2ccccc2c(=O)c2cc(C#Cc3ccsc3)ccc21	-187.3*
COCCNC(=O)/C(C#N)=C/c1cc(C)n(C2CCCCC2)c1C	-101.0*
Cc1ccc(O)c(NC(=O)c2ccc3c(c2)C(=O)N(CC(C)C)C3=O)c1	-112.5*
COc1ccccc1C(=O)Nc1cc2cc(Cl)ccc2oc1=O	-122.5*
COc1ccc(C(=O)NCCc2ccccc2)cc1OC	-96.5*
